The record followed here is PubChem BioAssay.

The source made the active and inactive calls.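 How the source made its calls, unless noted: active means inhibition at or above 50% at 10 µM; inactive means inhibition below 50%.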

Assay [1] is described as follows: inhibitors of TNFa-induced NFkB p65 translocation, primary screen, imaging, HUVEC, MLSMR starter and 10KST1 sets (AID 438;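 active means inhibition above 20% together with a positive visual image hit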;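 further: compound added about 3h40 before a 20 min TNFalpha stimulation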;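 on inhibition: signal is the nuclear over cytoplasmic p65 intensity ratio per well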). The conditions noted are these: HUVEC TNFa-induced p65 nuclear translocation; cell count: measured here: nuclei count (cytotoxicity indicator), at 2.08 µM; inhibition: at 2 µM, stronger effect = higher value, 0% TNFa-plus-vehicle, 100% no-TNFa wells.
A short description of assay [2]: inhibitors of mutant huntingtin aggregation, primary screen, imaging, exon1htt(103Q)mCFP cells, high-content imaging (AID 483;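 active means visual image review flags a hit and inhibition of aggregation exceeds 20%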;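 further: compound exposure lasted 3 days before fixation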;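 on nuclei count: percent of the per-plate median nuclei count of sample wells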). As to conditions: exon1htt(103Q)mCFP cell line, aggregate imaging, at 2 µM; inhibition of aggregation: stronger effect = higher value; nuclei count: measured here: cell count, toxicity.
Assay [3] can be described thus: inhibitors of E-selectin induction by TNFa, primary screen, imaging, HUVEC, immunofluorescence, MLSMR starter and 10KST1 sets (AID 487;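 active means visually confirmed hit in the image check and inhibition above 20%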;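 on inhibition: signal is fraction of cell area covered by stained E-selectin grains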;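 on nuclei count: 100% = median nuclei count of all wells on the same plate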). The conditions noted are these: HUVEC TNFalpha-induced E-selectin immunofluorescence imaging, at 2 µM; inhibition: stronger effect = higher value; nuclei count: measured here: cell number, toxicity.
For assay [4], the target named is Voltage-gated potassium channel subunit beta-2 (Rattus norvegicus) (UniProt P62483). As to the kind of experiment: KvBeta enzyme negative modulators, primary screen, biochemical, NADPH fluorescence (AID 622;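 active means fluorescence slope higher than the sample average by over 3 SD, cut at about -0.22 in these data, passing the limit was not always enough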;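 further: slope of raw intensity against log time taken from 70 to 1610 s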). The conditions noted are these: recombinant KvBeta, 4-cyanobenzaldehyde reduction, at 10 µM, stronger effect = higher value.
Voltage-gated potassium channel subunit beta-2 (Rattus norvegicus), sequence (P62483 whole entry, looked up): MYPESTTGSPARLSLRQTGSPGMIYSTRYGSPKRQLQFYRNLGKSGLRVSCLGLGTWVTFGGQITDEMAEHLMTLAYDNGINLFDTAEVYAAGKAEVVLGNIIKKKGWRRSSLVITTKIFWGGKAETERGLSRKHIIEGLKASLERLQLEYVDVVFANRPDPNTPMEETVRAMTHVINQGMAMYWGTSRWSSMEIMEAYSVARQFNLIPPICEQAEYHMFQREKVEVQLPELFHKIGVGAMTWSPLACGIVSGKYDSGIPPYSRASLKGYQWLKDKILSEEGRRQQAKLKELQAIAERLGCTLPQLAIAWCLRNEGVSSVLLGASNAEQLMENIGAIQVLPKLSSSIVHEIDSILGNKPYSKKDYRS
For assay [5] the target is unchanged. As to the kind of experiment: KvBeta positive modulators, primary screen, biochemical, NADPH fluorescence (AID 623;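 active means NADPH fluorescence slope more negative than the mean of all samples by about 3 SD, 99.7% confidence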;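 further: fluorescence intensity change per second fitted from 20 to 320 s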). As to conditions: Recombinant KvBeta, NADPH fluorescence decrease slope, 10 min; at 10 µM; stronger effect = lower value.
For assay [6], the target named is Alpha-2C adrenergic receptor (Homo sapiens) (UniProt P18825). The experiment in a line: modulators of alpha2C/GIRK thallium flux, primary screen, cell-based, HEK293 alpha2C/GIRK1/2 (AID 624;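 active means fluorescence slope after compound addition differing from the mean of all screened samples at 99.7% confidence, in either direction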;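 further: slope of fluorescence ratio to pre-addition baseline per second over 15 to 24 s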). As to conditions: thallium flux BTC fluorescence, at 10 µM, actives lie on both sides.
Alpha-2C adrenergic receptor (Homo sapiens), sequence (P18825 whole entry, looked up): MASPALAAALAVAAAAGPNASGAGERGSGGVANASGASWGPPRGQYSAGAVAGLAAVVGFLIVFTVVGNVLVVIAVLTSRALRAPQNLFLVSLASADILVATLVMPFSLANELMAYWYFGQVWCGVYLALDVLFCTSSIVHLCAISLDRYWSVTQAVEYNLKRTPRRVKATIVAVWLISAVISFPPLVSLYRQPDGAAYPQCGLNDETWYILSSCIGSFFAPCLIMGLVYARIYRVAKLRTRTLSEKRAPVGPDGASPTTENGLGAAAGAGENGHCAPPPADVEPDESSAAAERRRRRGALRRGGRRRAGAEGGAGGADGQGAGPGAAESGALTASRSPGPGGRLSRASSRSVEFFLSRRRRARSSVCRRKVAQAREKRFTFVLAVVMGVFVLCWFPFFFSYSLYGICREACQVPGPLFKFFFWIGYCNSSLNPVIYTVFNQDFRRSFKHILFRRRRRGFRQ
Assay [7] can be described thus: inhibitors of Sendai virus-induced IRF3 signaling, primary screen, TLR/RLR signaling modifier project, cell-based, Sendai virus stimulus, luciferase, 10K MLSCN set (AID 602276).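 Further: firefly luciferase from ISG56 promoter only with Renilla not read in this screen; 0% = Sendai virus plus DMSO and 100% = medium plus DMSO without virus.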 The conditions noted are these: HEK293 RL24 IRF3 luciferase reporter, at 10 µM, stronger effect = higher value.
Assay [8] is described as follows: inhibitors of poly I:C-induced TLR3 signaling, primary screen, cell-based, poly I:C stimulus, luciferase, 10K MLSCN set (AID 602277;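 active means inhibition of the reporter signal at or above 50%; inactive means inhibition below 50%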). As to conditions: HEK293-TLR3 RL24 IRF3 luciferase reporter, at 10 µM, stronger effect = higher value.

In the case of `COC(=O)Nc1ccccc1C(=O)N1CCCCC1`, the cell count in assay [1] was determined as 403. Further, the inhibition in assay [1] is 9.9% (inactive); in assay [3], -25.5% (inactive); in assay [7], 6.49% (inactive); in assay [8], 13.9% (inactive). Moreover, the inhibition of aggregation in assay [2] was 4% (inactive). The nuclei count in assay [2] was determined as 120%; in assay [3], 112%. In addition, in assay [4], the fluorescence slope is -0.597 (inactive). For the same molecule, the NADPH fluorescence slope in assay [5] is -8.5e-07 (inactive). In assay [6], the slope is 0.00473 (inactive).
For `COc1ccc(-c2[nH]c(-c3cccc(OC)c3)nc2SCC(=O)NCc2ccco2)cc1`, in assay [1], the cell count was found to be 672. For the same molecule, the inhibition in assay [1] is 10.5% (inactive); in assay [3], -5.4% (inactive); in assay [7] it was 10.3% (inactive); in assay [8] it was 4.41% (inactive). Besides, the inhibition of aggregation in assay [2] was 5.3% (inactive). Further, the nuclei count worked out at 102% in assay [2] and 124% in assay [3]. In addition, the fluorescence slope in assay [4] was -0.484 (inactive). Besides, the NADPH fluorescence slope in assay [5] is -1.7e-05 (inactive). Besides, the slope in assay [6] is 0.00547 (inactive).
Turning to `CCOC(=O)Nc1ccc(NS(=O)(=O)c2ccc(C)cc2)cc1`, the cell count in assay [1] was 342. Moreover, the inhibition in assay [1] is -0.8% (inactive); in assay [3], -108% (inactive); in assay [7] it was 1.72% (inactive); in assay [8] it was 9.39% (inactive). Also, in assay [2], the inhibition of aggregation is -13.3% (inactive). For the same molecule, the nuclei count came out at 114% in assay [2] and 134% in assay [3]. Also, the fluorescence slope in assay [4] is -0.507 (inactive). Further, in assay [5], the NADPH fluorescence slope was 8.9e-06 (inactive). Further, the slope in assay [6] is 0.00595 (inactive).
Take `CCOC(=O)C(C#N)C(c1cccnc1)c1c(C)[nH][nH]c1=O` (centres undefined): the cell count in assay [1] is 710. In addition, the inhibition in assay [1] was -7.5% (inactive); in assay [3] it was -131% (inactive); in assay [7], 6.49% (inactive); in assay [8], 9.18% (inactive). Also, in assay [2], the inhibition of aggregation was -3.8% (inactive). Also, the nuclei count in assay [2] amounted to 93%; in assay [3], 101%. Further, in assay [4], the fluorescence slope is -0.325 (inactive). The NADPH fluorescence slope in assay [5] was -3.9e-05 (inactive). The slope in assay [6] was 0.0052 (inactive).
For `COc1ccc(OC)c(Nc2nc(-c3sc(N)nc3C)cs2)c1`, the cell count in assay [1] came out at 715. The inhibition in assay [1] is -8.6% (inactive); in assay [3], -77.1% (inactive); in assay [7] it was -4.79% (inactive); in assay [8], -10.6% (inactive). The inhibition of aggregation in assay [2] is 11.3% (inactive). The nuclei count in assay [2] came out at 104%; in assay [3] it was 105%. In assay [4], the fluorescence slope was -0.34 (inactive). Moreover, the NADPH fluorescence slope in assay [5] is -4.1e-05 (inactive). In addition, the slope in assay [6] was 0.00384 (inactive).
Regarding `COc1ccc(C(=O)Nc2ccc(S(=O)(=O)NC(C)=O)cc2)cc1`, the cell count in assay [1] amounted to 568. The inhibition was 2.4% (inactive) in assay [1], 9.3% (inactive) in assay [3], 10.3% (inactive) in assay [7] and 6.87% (inactive) in assay [8]. The inhibition of aggregation in assay [2] is 21.1% (inactive). Further, the results for the nuclei count in assay [2] and in assay [3] were 92.1% and 107%, respectively. For the same molecule, in assay [4], the fluorescence slope is -0.494 (inactive). Besides, the NADPH fluorescence slope in assay [5] was -2.4e-05 (inactive). Further, the slope in assay [6] is 0.00509 (inactive).
In the case of `O=C(CSc1nc2ccccc2o1)Nc1ccccc1`, the cell count in assay [1] came out at 728. For the same molecule, the inhibition is 11.1% (inactive) in assay [1], -10.4% (inactive) in assay [3], -21.3% (inactive) in assay [7] and -87.6% (inactive) in assay [8]. Besides, the inhibition of aggregation in assay [2] is 0.9% (inactive). For the same molecule, the results for the nuclei count in assay [2] and in assay [3] were 100% and 106%, respectively. Further, in assay [4], the fluorescence slope was -0.285 (inactive). In addition, the NADPH fluorescence slope in assay [5] is -8e-06 (inactive). In addition, in assay [6], the slope was 0.00667 (inactive).
For the molecule `CCCCN(C)C(=O)c1cn(C)c2ccc(S(=O)(=O)N(C)C)cc2c1=O`, the cell count in assay [1] turned out to be 559. Besides, the inhibition was -5.1% (inactive) in assay [1], 39.3% (inactive) in assay [3], 6.56% (inactive) in assay [7] and 27.1% (inactive) in assay [8]. Moreover, the inhibition of aggregation in assay [2] was 15.7% (inactive). For the same molecule, the nuclei count in assay [2] came to 76.4%; in assay [3], 105%. Also, the fluorescence slope in assay [4] is -0.6 (inactive). Also, the NADPH fluorescence slope in assay [5] is -3.3e-05 (inactive). For the same molecule, the slope in assay [6] is 0.00635 (inactive).
In the case of `COC(=O)c1[nH]c2ccc(C)cc2c1NC(=O)CN1CCCc2ccccc21`, the cell count in assay [1] amounted to 408. The inhibition is 3.1% (inactive) in assay [1], -29.9% (inactive) in assay [3], 21.5% (inactive) in assay [7] and 12% (inactive) in assay [8]. Besides, the inhibition of aggregation in assay [2] was 21.6% (inactive). Besides, the nuclei count is 83.4% in assay [2] and 106% in assay [3]. Also, the fluorescence slope in assay [4] is -0.39 (inactive). Moreover, in assay [5], the NADPH fluorescence slope was -4.8e-05 (inactive). Besides, in assay [6], the slope is 0.00333 (inactive).
Take `CC(C)(C)SCCNC(=O)COc1ccc(Cl)cc1`: in assay [1], the cell count came to 237. In addition, the inhibition was 3.4% (inactive) in assay [1], -272% (inactive) in assay [3], -15.2% (inactive) in assay [7] and -2.28% (inactive) in assay [8]. In addition, the inhibition of aggregation in assay [2] was 19.9% (inactive). Besides, the nuclei count in assay [2] came out at 83.8%; in assay [3], 147%. In addition, in assay [4], the fluorescence slope is -0.419 (inactive). For the same molecule, in assay [5], the NADPH fluorescence slope was 1.6e-05 (inactive). Further, the slope in assay [6] is 0.00681 (inactive).
On to `COc1ccc(C2c3c(oc4ccccc4c3=O)C(=O)N2Cc2ccncc2)cc1OC` (centres undefined), for which the cell count in assay [1] amounted to 665. In addition, the inhibition is -2.6% (inactive) in assay [1], -9.9% (inactive) in assay [3], 14.3% (inactive) in assay [7] and 18.9% (inactive) in assay [8]. In assay [2], the inhibition of aggregation was -6.6% (inactive). The nuclei count stood at 108% in assay [2] and 115% in assay [3]. Further, the fluorescence slope in assay [4] was -0.315 (inactive). Further, the NADPH fluorescence slope in assay [5] is -4.9e-05 (inactive). Moreover, the slope in assay [6] is 0.00493 (inactive).
`Cc1c(C(=O)N2CCN(c3ccccc3)CC2)sc2ncnc(N3CCN(c4ccccc4)CC3)c12`: in assay [1], the cell count was determined as 613. For the same molecule, the inhibition is 6.2% (inactive) in assay [1], -70.4% (inactive) in assay [3], 7.72% (inactive) in assay [7] and 4.87% (inactive) in assay [8]. Moreover, in assay [2], the inhibition of aggregation is 9.7% (inactive). For the same molecule, the values for the nuclei count in assay [2] and in assay [3] were 107% and 127%, respectively. The fluorescence slope in assay [4] is -0.445 (inactive). For the same molecule, the NADPH fluorescence slope in assay [5] is -1.1e-05 (inactive). Also, the slope in assay [6] is 0.00705 (inactive).
Take `CC(NS(=O)(=O)c1ccccc1)C(c1cccs1)N1CCN(C)CC1` (centres undefined): the cell count in assay [1] was 445. The inhibition in assay [1] is -6.7% (inactive); in assay [3] it was -262% (inactive); in assay [7], 20.5% (inactive); in assay [8], 36.2% (inactive). The inhibition of aggregation in assay [2] was -18.1% (inactive). The figures for the nuclei count in assay [2] and in assay [3] were 111% and 137%, respectively. In addition, the fluorescence slope in assay [4] is -0.321 (inactive). For the same molecule, the NADPH fluorescence slope in assay [5] is -9.7e-06 (inactive). The slope in assay [6] is 0.00347 (inactive).
Regarding `O=C(NCCC1=CCCCC1)N[C@@H](Cc1ccccc1)C(=O)O`, the cell count in assay [1] came to 377. Further, the inhibition in assay [1] was -3.9% (inactive); in assay [3], -24.3% (inactive); in assay [7], -1.48% (inactive); in assay [8] it was 0.553% (inactive). Besides, in assay [2], the inhibition of aggregation is -1.8% (inactive). Also, the figures for the nuclei count in assay [2] and in assay [3] were 108% and 115%, respectively. Also, the fluorescence slope in assay [4] is -0.447 (inactive). Moreover, in assay [5], the NADPH fluorescence slope is -0.000113 (active). Besides, the slope in assay [6] is 0.00549 (inactive).
